PubChem BioAssay (NCI)
About 79,000 compounds went through this panel and 15% of them were active in at least one assay; those are over-represented in the sample as a whole. Active and inactive are the calls of the source. Cut-off read from the data, not from the text of the source: active = growth inhibition above about 70%; inactive = the rest.

Assays:
[1] = NCI Yeast Anticancer Drug Screen. Data for the rad50 strain (AID 155);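 note: 0% = growth of vehicle-only cultures of the same strain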; conditions: S. cerevisiae rad50 strain growth inhibition; at 50.0 µM; hits give high values
Summary of the method: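 A DNA repair-deficient yeast mutant serves as the test organism; compound-induced growth inhibition is calculated against vehicle-treated cells.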

[2] = NCI Yeast Anticancer Drug Screen. Data for the mec2-1 strain (AID 157); conditions: S. cerevisiae mec2-1 strain, at 50.0 µM, hits give high values
Summary of the method: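 Cells of the genetically defined mec2-1 yeast strain are incubated with test compound. Inhibition of growth is calculated against vehicle-treated controls.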

[3] = NCI Yeast Anticancer Drug Screen. Data for the sgs1 mgt1 strain (AID 161);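 note: 0% = growth of cultures given vehicle only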; conditions: S. cerevisiae sgs1 mgt1 strain, at 50.0 µM, hits give high values
Summary of the method: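 Read-out: growth inhibition vs vehicle controls. Cells: mutant yeast strain deficient in DNA damage repair.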

[4] = NCI Yeast Anticancer Drug Screen. Data for the cln2 rad14 strain (AID 165);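 note: 0% = growth equal to vehicle treated cultures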; conditions: S. cerevisiae cln2 rad14 strain, at 50.0 µM, hits give high values
Summary of the method: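 The screen exposed genetically defined yeast (cln2 rad14) to test compounds and scored growth inhibition relative to vehicle-treated controls.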

[5] = NCI Yeast Anticancer Drug Screen. Data for the bub3 strain (AID 167); conditions: S. cerevisiae bub3 mutant strain, at 50.0 µM, hits give high values
Summary of the method: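 Inhibition values come from growth of compound-treated mutant yeast normalised to vehicle-treated controls.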

[6] = NCI Yeast Anticancer Drug Screen. Data for the mlh1 rad18 strain (AID 175); conditions: S. cerevisiae mlh1 rad18 strain growth inhibition; at 50.0 µM; hits give high values
Summary of the method: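 Compound-treated yeast growth, normalised to vehicle controls. Strain bears defined DNA repair mutations.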

Measured: growth inhibition

C/C(O)=C(\N=Nc1ccccc1)C(N)=O
inactive: [1] -9.45% | [2] 7.95% | [3] 5.9% | [4] -28.9% | [5] -0.8% | [6] -3.45%

CCC(=O)NCCCCCN1CCCCC1
inactive: [1] 8.55% | [2] 5.35% | [3] 9.75% | [4] -15.6% | [5] -1.1% | [6] 9.05%

Cc1cccc(/C=C/C(=O)C(C)CN(C)C)c1 (stereo not given)
inactive: [1] 41.4% | [2] 15.6% | [3] 63% | [4] 30.4% | [5] 28.6% | [6] 39.5%

CCOC(=O)c1nc2ccc(C(F)(F)F)cc2nc1Nc1ccc(OC)c(OC)c1
inactive: [1] -16.7% | [2] -11.9% | [3] -15.7% | [4] -6.15% | [5] -17.4% | [6] -8.75%

CCOc1ccc(N=C(NC(=O)c2ccccc2)SC)cc1
inactive: [1] -5.9% | [2] -0.7% | [3] -0.15% | [4] 23.3% | [5] 10.1% | [6] 0.65%

C#CCN(CC#C)C(=O)C(=O)c1c[nH]c2ccc(OC)cc12
inactive: [1] 41.2% | [2] 0.9% | [3] 56.8% | [4] 44.5% | [5] 52.4% | [6] 51%

CC(=O)Oc1cccc2c1C(=O)C1CC(O)C3(C=O)OC(C)(C)OC2(C)C13 (stereo not given)
inactive: [1] 8.45% | [2] -2.6% | [3] 5.95% | [4] 4.7% | [5] -3.45% | [6] 3.6%

CCOC(=O)/C(=C/c1ccc(N(C)C)cc1)N(CC)CC
inactive: [1] -34.2% | [2] -10.2% | [3] -14.9% | [4] 13.4% | [5] 7.25% | [6] -18.6%

Cc1n(C)nn[n+]1C
inactive: [1] 2.65% | [2] -8.35% | [3] -2.65% | [4] -24.1% | [5] 7.9% | [6] -16.5%

CC1=NC2(CCCCC2)N(Cl)C(=O)C1SC#N (stereo not given)
inactive: [1] -45.2% | [2] -72.3% | [3] -23.8% | [4] -27.6% | [5] -13.8% | [6] -27.4%

O=C(Nc1nc(=S)c2c(ncn2CCO)[nH]1)c1ccccc1
inactive: [1] 4.95% | [2] -14% | [3] 8.6% | [4] 12.9% | [5] 4.7% | [6] -0.7%

CCN(CC)c1ccc(C(=O)c2ccccc2C(=O)O)c(O)c1
inactive: [1] -38.2% | [2] -8.75% | [3] -27.4% | [4] 5.35% | [5] -15.8% | [6] 5.2%

C/C(=C\c1ccc(F)cc1)C(=O)O
inactive: [1] 20.2% | [2] -0.95% | [3] 0% | [4] 11.2% | [5] 14.9% | [6] 13.8%

O=C1CC2(CCC(O)(c3ccc(Cl)cc3)C(C(=O)c3ccc(Cl)cc3)C2)C(=O)c2ccccc2N1 (stereo not given)
inactive: [1] -15.1% | [2] -3.55% | [3] -16.9% | [4] -23.5% | [5] -19.4% | [6] -48.6%

CN1C=CC=CC1=C1C(=O)c2ccccc2C1=O
inactive: [1] 26.8% | [2] 12.6% | [3] 17.2% | [4] 35.6% | [5] -2.1% | [6] 23.2%

O=C1C(O)CCN1C1CCCCC1 (stereo not given)
inactive: [1] 10.7% | [2] -6.95% | [3] -0.3% | [4] -2.85% | [5] 4.55% | [6] 0.2%

Brc1ncccn1
inactive: [1] 23.8% | [2] -16.9% | [3] 0.65% | [4] 17.9% | [5] 7.75% | [6] 14.8%

O=C(Cc1ccccc1C(=O)O)c1ccccc1
inactive: [1] -16.6% | [2] -18.6% | [3] -23.6% | [4] -24.4% | [5] -25.1% | [6] -13.3%

CCC(Cc1ccccc1)OC(=O)c1ccccc1C(=O)O (stereo not given)
inactive: [1] -16.2% | [2] -10.8% | [3] 8% | [4] -43.3% | [5] -6.85% | [6] 1.9%

O=C(O)c1ccc(C(=O)c2ccccc2)c(C(=O)O)c1
inactive: [1] -4.05% | [2] -1.8% | [3] -19.3% | [4] -8.7% | [5] -62.9% | [6] -17.4%

CC1(C)OC2C(=O)OC(COCc3ccccc3)C2O1 (stereo not given)
inactive: [1] 16.7% | [2] 2.2% | [3] 4.25% | [4] 11.1% | [5] 8.5% | [6] 34%

O=C(CCCn1cnc([N+](=O)[O-])n1)NCCCn1ccnc1[N+](=O)[O-]
inactive: [1] -26.2% | [2] -19.7% | [3] -26.1% | [4] -3.45% | [5] -34.8% | [6] -7.8%

COc1ccc(/C=C/C(=O)C(C)(C)CN(C)CCN(C)C)cc1
inactive: [1] -36% | [2] -7.25% | [3] -23.9% | [4] -7.65% | [5] -5.25% | [6] -8.45%

CCSC(C#N)C(C)=O (stereo not given)
inactive: [1] 34.9% | [2] 22.1% | [3] 56.4% | [4] 38.5% | [5] 39% | [6] 42.6%

C=C(C)COC(OCC(=C)C)C(C)C
inactive: [1] 26.4% | [2] 3.05% | [3] 3.45% | [4] 9.35% | [5] 22.2% | [6] 12.2%

CCNCc1cc(Nc2cc(C)nc(/N=C(\N)Nc3ccc(Cl)c(Cl)c3)n2)ccc1OC
active: [1] 98.8% | [2] 99% | [3] 99.3% | [4] 97.5% | [5] 98.2% | [6] 98.4%

C=Nc1ccc(C)cc1
inactive: [1] 6.7% | [2] -14.8% | [3] -12% | [4] -15.7% | [5] -2.7% | [6] -18.4%

CCOC1OC(C2COC(=S)O2)C(O)C1O (stereo not given)
inactive: [1] 9.35% | [2] -2.15% | [3] 7.85% | [4] -4.1% | [5] -0.15% | [6] 13.6%

CC(=O)Nc1nc(Cl)c2cc[nH]c2n1
inactive: [1] -1.05% | [2] 2.5% | [3] -5.5% | [4] -10.3% | [5] -11.9% | [6] -11.6%

COc1ccc(-c2nc(N)nc(-c3cc(C)ccc3O)c2Cl)cc1
inactive: [1] 12.7% | [2] -0.45% | [3] 5.3% | [4] 17.4% | [5] 6.5% | [6] 12.6%

O=C(CNc1ccccc1[N+](=O)[O-])Nn1cnc2ccc(S(=O)(=O)Nc3ccccc3[N+](=O)[O-])cc2c1=O
inactive: [1] 25.8% | [2] -1.25% | [3] 39.8% | [4] 15.1% | [5] 21.2% | [6] 28.5%

NC(=O)C(=CNc1nc(-c2ccc(Cl)c(Cl)c2)cs1)C(N)=O
inactive: [1] -53.9% | [2] -45.1% | [3] -29.4% | [4] -17.2% | [5] -6.5% | [6] -8.25%

Cc1nc(-c2nc(C)c(C(=O)NNC(=O)C[n+]3ccccc3)s2)sc1C(=O)NNC(=O)C[n+]1ccccc1
inactive: [1] 21.9% | [2] 10.6% | [3] 52% | [4] -20.9% | [5] 0.2% | [6] 14.4%

Nc1ccccc1C(=O)Nc1ccc(Cl)cc1C(=O)O
inactive: [1] -7% | [2] -3% | [3] -14.2% | [4] -14.8% | [5] 2.65% | [6] -5.1%

N#Cc1c(CC(=O)O)cc(=O)n2c1[nH]c1ccccc12
inactive: [1] -13.9% | [2] -12.9% | [3] -1.9% | [4] 13.4% | [5] -11.9% | [6] -10.3%

CCCCCCCC(CC#N)(CCCCC)CCCCCC (stereo not given)
inactive: [1] 16.6% | [2] -10.1% | [3] 11.9% | [4] -8.3% | [5] 7.1% | [6] 26.1%

CC(=O)NC(=O)C(C(C)=O)c1ccccc1 (stereo not given)
inactive: [1] -5.8% | [2] -0.25% | [3] -7.35% | [4] 12.8% | [5] -7.75% | [6] -10.9%

CC(C)(C)OC(=O)CC(NC(=O)OC(C)(C)C)C(=O)N[C@@H]1CCCC[C@H]1C(=O)OCc1ccccc1 (stereo not given in full)
inactive: [1] 8.3% | [2] 15.2% | [3] 9.55% | [4] 8.35% | [5] 14.7% | [6] 23.1%

Nc1nc(SCC(=O)O)[nH]c(=O)c1NS(=O)(=O)c1ccccc1[N+](=O)[O-]
inactive: [1] 21.4% | [2] -4.1% | [3] -2.4% | [4] 23.1% | [5] 2.75% | [6] 5.6%

Cc1nnc(-c2ccccc2)s1
inactive: [1] 15.1% | [2] 12.3% | [3] -3.2% | [4] 12.1% | [5] -10.6% | [6] -7.45%
